ATXN2 expr inh = Primary qHTS for Inhibitors of ATXN expression; HEK-293 ATXN2-luciferase reporter, luminescence, 24 h; actives 0.72% (n = 360,000); Potency, µM (top dose mostly 57 µM), hits mostly inhibitors; further: nearly all actives have a fitted effect of over 55% in size
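ATXN2-luciferase reporter cells (luciferase flanked by upstream and downstream ATXN2 gene portions) were treated 24 h at 37 °C with compounds at up to 57 uM. SteadyGlo luminescence gave expression; GF-AFC fluorescence gave viability.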
KB-V1 MDR tox = qHTS assay for MDR1-selective chemotherapeutics: Primary screen using the drug-selected MDR subline cells KB-V1 | Potency, µM (titrated, usually from 46.1 µM), actives largely listed as cytotoxic | actives 3.4% (n = 400,000) | KB-V1 MDR cells viability, CellTiter-Glo, 72 h; further: nearly all actives have a fitted effect of over 60% in size
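Compound-treated KB-V1 multidrug-resistant cells, 72 h, 37 degrees C; viability by CellTiter-Glo. Fitted qHTS curves give the values.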
KB-3-1 cytotox = qHTS assay for MDR1-selective chemotherapeutics: Primary screen using the parental adenocarcinoma cell KB-3-1. Potency, µM (top dose mostly 46.1 µM), most hits filed as cytotoxic. actives 1.4% (n = 400,000). AID 1347075, 2019. KB-3-1 viability, CellTiter-Glo ATP luminescence, 72 h; further: nearly all actives have a fitted effect of over 60% in size
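Luminescent ATP read-out (CellTiter-Glo) measures survival of drug-naive KB-3-1 cells after 72 h compound exposure at 37 °C. Titration series was screened from lowest to highest concentration, with DMSO vehicle plates as background controls.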
HT1080 IDH1KD tx = qHTS for induction of synthetic lethality in tumor cells producing 2HG: qHTS for the HT-1080-IDH1KD cell line; AID 686971, 2013; HT-1080 IDH1 knockdown viability, ATP luminescence, 48 h; actives 2% (n = 360,000); Potency, µM (doses to about 46.1 µM), most hits filed as cytotoxic
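Using the IDH1-knockdown HT-1080 line run in the same batch and compound series as the NT line, viability after 48 h at 37 °C was determined by CellTiter-Glo luminescence and expressed as % activity.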
HT1080NT lethal = qHTS for induction of synthetic lethality in tumor cells producing 2HG: qHTS for the HT-1080-NT fibrosarcoma cell line. HT-1080-NT fibrosarcoma viability, CellTiter-Glo ATP luminescence, 48 h. Potency, µM (doses to about 46.1 µM), most hits filed as cytotoxic. actives 1.6% (n = 360,000). AID 686970, 2013;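 further: NT is the 2HG producing partner of a matched IDH1 knockdown line; nearly all actives have a fitted effect of over 55% in size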
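HT-1080-NT; 750 cells/well; 5% FBS RPMI; 48 h compound, 37 degrees C; CellTiter-Glo luminescence; curve fitting and curve-class assignment.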
S2 tox = Viability Counterscreen for Primary qHTS for Inhibitors of ATXN expression; S2 cells (HEK-293 line with an ATXN2-luciferase reporter) viability, CellTiter-Fluor protease fluorescence, 24 h; Potency, µM (highest dose often 56.7 µM), hits mostly cytotoxic; actives 0.49% (n = 400,000); AID 651635, 2014; further: nearly all actives have a fitted effect of over 40% in size
Each line names hits and unclear results; the compound was inactive in the other large screens; ! = repeats disagree. Shown are actives, neighbours in structure and some others; about 6.2% of the full set was active somewhere. The call rests on the fitted dose curve; in most records, active means well fitted curve in the direction sought with a large enough effect; inconclusive means small, poorly fitted or top-dose-only effect, or another doubt; inactive means no such curve, though single readings can be large; an effect the other way counts as inactive or inconclusive.

COc1ccc2c(c1)c1c(c(=O)n(-c3ccc(F)c(Cl)c3)c(=O)n1Cc1ccccc1C)n2C	none (no result: HT1080 IDH1KD tx, HT1080NT lethal)
CCNC(=O)c1ccc(CSc2nc3ccccc3s2)cc1	none
O=C(CCNS(=O)(=O)c1cccc2nonc12)NC1CCCc2ccccc21 (centres undefined)	KB-V1 MDR tox 23µM
Cc1c(Cl)cccc1Nc1nn2c(=O)c3ccc(C(=O)NCCC4=CCCCC4)cc3nc2s1	KB-3-1 cytotox inconclusive (no result: ATXN2 expr inh, HT1080 IDH1KD tx, HT1080NT lethal, S2 tox)
CC(C)C(=O)N(c1ccc2oc(=O)sc2c1)S(=O)(=O)c1cccs1	none
NC(Cc1ccc(Cl)cc1)c1csc(NC(=O)Nc2ccccc2-c2ccccc2)n1 (centres undefined)	ATXN2 expr inh inconclusive, KB-V1 MDR tox inconclusive, KB-3-1 cytotox inconclusive, HT1080 IDH1KD tx inconclusive, HT1080NT lethal inconclusive
COc1ccc(C(C(=O)NC(C)(C)C)N(C(=O)CCC(=O)Nc2cc(C)on2)c2cc(C)cc(C)c2)cc1 (centres undefined)	KB-V1 MDR tox 15µM
O=C1CSC2(C(=O)N(Cc3ccccc3F)c3ccccc32)N1c1cccc(C(F)(F)F)c1 (centres undefined)	ATXN2 expr inh inconclusive, KB-V1 MDR tox 8.2µM, KB-3-1 cytotox 18µM (no result: HT1080 IDH1KD tx, HT1080NT lethal)
Cc1cccn2c(=O)c(C=O)c(N3CCCCCC3)nc12	KB-V1 MDR tox 15µM, HT1080 IDH1KD tx inconclusive
CCC(C)n1c(SCC(=O)NCCc2ccc(S(N)(=O)=O)cc2)nc2ccsc2c1=O (centres undefined)	S2 tox inconclusive
COc1ccc(-c2cc(CCCC(=O)NCCc3cc(OC)ccc3OC)no2)cc1	KB-V1 MDR tox 4.61µM, KB-3-1 cytotox inconclusive
Cc1ccc(-n2nc3c(=O)n(CC(=O)c4ccc(F)cc4)nc(C)c3c2C)cc1	KB-V1 MDR tox 2.9µM
COc1ccc(OC)c(/C=C/c2cc3ccccc3c[n+]2C)c1	KB-3-1 cytotox inconclusive (no result: ATXN2 expr inh, HT1080 IDH1KD tx, HT1080NT lethal, S2 tox)
COc1cccc(C(=O)Nc2ccc(N3CCN(C(=O)c4cccs4)CC3)cc2)c1	KB-V1 MDR tox 2.3µM, KB-3-1 cytotox 5.2µM, HT1080 IDH1KD tx 2.6µM, HT1080NT lethal inconclusive
CCOC(=O)c1cnc2ccc(OC)cc2c1NCCc1ccc(OC)c(OC)c1	ATXN2 expr inh 28µM!, KB-V1 MDR tox inconclusive, S2 tox inconclusive
Cc1ccc(-n2c3nc(=O)n(C)c(=O)c-3cc3c(Cl)cccc32)c(C)c1	none (no result: HT1080 IDH1KD tx, HT1080NT lethal)
CC1(c2nnc(-c3ccccc3)o2)CC(c2ccc(Cl)cc2)=NO1 (centres undefined)	none
O=c1cc(-c2cccc(F)c2)[nH]c2ccccc12	KB-V1 MDR tox inconclusive, KB-3-1 cytotox 0.37µM, HT1080 IDH1KD tx 1.5µM, HT1080NT lethal 1.8µM, S2 tox inconclusive
Cc1ccc(S(=O)(=O)Cc2ccc(C(=O)N3CCN(c4cc(C)ccc4C)CC3)o2)cc1	KB-V1 MDR tox 18µM, KB-3-1 cytotox inconclusive
N#CC1=C(SCC(=O)NCc2ccccc2)NC(=O)CC1c1ccco1 (centres undefined)	none
CCc1ccc(NS(=O)(=O)c2cc(Br)cc3c2N(C(C)=O)CC3)cc1	none (no result: HT1080 IDH1KD tx, HT1080NT lethal)
COc1cccc(/C=N/NC(=O)c2ccc(-c3ccccc3)cc2)c1O	ATXN2 expr inh 3.2µM, KB-V1 MDR tox inconclusive, KB-3-1 cytotox 5.8µM, HT1080 IDH1KD tx inconclusive, HT1080NT lethal inconclusive, S2 tox inconclusive
CCc1ccc(OCC2c3cc(OC)c(OC)cc3CCN2C(=O)Cc2ccc(OC)c(OC)c2)cc1 (centres undefined)	ATXN2 expr inh inconclusive (no result: HT1080 IDH1KD tx, HT1080NT lethal)
CCN(CC)CCNc1ncnc2c1sc1nc(N3CCCC3)c3c(c12)CC(C)(C)OC3	HT1080 IDH1KD tx 18µM, HT1080NT lethal 16µM
C#CCOCCOCCOCCNc1nc(N2CCN(C(=O)CCCCCCCCCCNC(=O)[C@H](CCCCN)n3cc(C)nn3)CC2)nc(N2CCN(C(=O)CCCCCCCCCCNC(=O)[C@@H]([C@H](C)O)n3cc(C)nn3)CC2)n1	ATXN2 expr inh inconclusive, KB-V1 MDR tox inconclusive, KB-3-1 cytotox 20.6µM, HT1080 IDH1KD tx inconclusive, HT1080NT lethal 10.3µM (no result: S2 tox)
CCN(CC)c1ccc(/C=N/N=C(c2ccccc2)c2ccccc2)c(O)c1	KB-V1 MDR tox inconclusive
COC(=O)c1ccc(NC(=O)c2c(NCc3cccc(F)c3)sc3c2CCCC3)cc1	ATXN2 expr inh inconclusive, S2 tox inconclusive (no result: HT1080 IDH1KD tx, HT1080NT lethal)
COc1ccc(OC(C)C(=O)Nc2ccc([N+](=O)[O-])cc2)cc1 (centres undefined)	KB-V1 MDR tox inconclusive
CCn1c(SC/C=C/c2ccccc2)nnc1-c1cccs1	KB-V1 MDR tox 13µM
COc1ccccc1CNC(=O)c1cc(-c2ccncc2)nc2c(Cl)cccc12	none
O=C1c2cc(F)ccc2-n2c1nc1ccccc1c2=O	ATXN2 expr inh inconclusive, KB-V1 MDR tox 5.2µM, KB-3-1 cytotox 6.5µM, HT1080 IDH1KD tx inconclusive, HT1080NT lethal inconclusive
O=C(Nc1cc(-c2nc3ccccc3o2)ccc1Cl)c1ccc(N2CCCCC2)c([N+](=O)[O-])c1	none (no result: HT1080 IDH1KD tx, HT1080NT lethal)
COc1ccc(CCNC(=O)C2CCN(S(=O)(=O)N3CCOCC3)CC2)cc1OC	none
Cc1ccc(C(c2nnnn2Cc2ccccc2)N2CCN(Cc3ccncc3)CC2)cc1 (centres undefined)	none (no result: ATXN2 expr inh, HT1080 IDH1KD tx, HT1080NT lethal, S2 tox)
O=C(NNC(=O)c1ccccc1O)c1ccc(S(=O)(=O)Nc2ccccc2F)cc1	ATXN2 expr inh inconclusive, KB-3-1 cytotox inconclusive, HT1080 IDH1KD tx inconclusive, HT1080NT lethal 23.1µM
COc1ccc(S(=O)(=O)N(C)C)cc1NCC(=O)Nc1ccc(Br)c(C)c1	KB-V1 MDR tox 7.3µM
Cc1c(C(=O)N(C)Cc2cscn2)sc2ncnc(NC[C@H]3CCc4ccccc4O3)c12	none (no result: ATXN2 expr inh, KB-V1 MDR tox, KB-3-1 cytotox, HT1080 IDH1KD tx, HT1080NT lethal)
COc1ccc(CN2CCC(N(CCc3ccccc3)Cc3ccccc3)CC2)c(OC)c1	ATXN2 expr inh inconclusive, KB-V1 MDR tox 13µM, KB-3-1 cytotox inconclusive, HT1080 IDH1KD tx inconclusive, HT1080NT lethal inconclusive, S2 tox inconclusive
CC(C)C(=O)N[C@@H]1c2ccccc2CC[C@H]1OCc1ccccc1	none
C#CCOCCOCCOCCNc1nc(N2CCN(C(=O)CCCCCCCCCCNC(=O)[C@H]([C@@H](C)CC)n3cc(CCCCN=C(N)N)nn3)CC2)nc(N2CCN(C(=O)CCCCCCCCCCNC(=O)[C@@H]([C@H](C)O)n3cc(C)nn3)CC2)n1	KB-V1 MDR tox inconclusive, KB-3-1 cytotox inconclusive, HT1080 IDH1KD tx 25.9µM, HT1080NT lethal inconclusive, S2 tox inconclusive
Nc1nc(-c2cccs2)c(NC(=O)c2ccccc2)s1	ATXN2 expr inh inconclusive, HT1080 IDH1KD tx inconclusive, S2 tox 22µM
NC(=O)CSc1nc2c(c(=O)n1-c1ccccc1)C1(CCCCC1)Cc1ccccc1-2	KB-V1 MDR tox inconclusive, KB-3-1 cytotox inconclusive, HT1080 IDH1KD tx 13µM, HT1080NT lethal inconclusive, S2 tox inconclusive
